The assay in a line: NSCLC 1 Cell Viability Secondary Assay for qHTS Assay for Epigenetic Modulator. Particulars: NSCLC 1 cells viability, MTS absorbance, 4 days. An excerpt:
NIH Molecular Libraries Screening Centers Network [MLSCN] NIH Chemical Genomics Center [NCGC] MLSCN Grant: 1 X01 MH079860-01 Assay Provider: Elisabeth D. Martinez, University of Texas SW Medical Center NCGC Assay Overview: This secondary assay characterizes selected actives identified in the qHTS of the Locus Derepression (LDR) assay (PubChem AID 597). The LDR assay detects the derepression of a GFP reporter that is stably integrated in a region of the genome of murine c127i mammary cells that is presumably silenced. Compounds that cause derepression of the locus to express GFP are identified by enumerating GFP positive cells using a laser-scanning microplate cytometer. Selected LDR actives were assayed for killing of NSCLC 1, a patient-derived nonsmall cell lung carcinoma line. Known epigenetic drugs, like histone deacetylase inhibitors, can block cancer cell growth. NSCLC 1 cell viability was measured using Cell Titer 96 AQueous One (Promega), an assay which detects the ability of metabolically active cells to reduce a tetrazolium salt substrate (MTS), into a soluble formazan product that can be measured by colorimetry.
NCGC Assay Protocol Summary NSCLC 1 cells were plated in 96-well flat bottom tissue culture dishes (Corning) and grown overnight at 37 C and 5% CO2, then treated with compounds, incubated 4 days, and assayed for viability using the Cell Titer 96 AQueous One kit (Promega) according to the manufacturer's protocol. Absorbance at 490 nm and 650 nm (reference) was measured by a Spectra Max (Molecular Devices). Data were normalized to the untreated control (100% viability). Each cell line was tested in one or two independent assays, each containing 4 or 8 replicates. For further details, see R.L. Johnson, W. Huang, A. Jadhav, C.P. Austin, J. Inglese, E.D. Martinez, A Quantitative High-Throughput Screen Identifies Potential Epigenetic Modulators of Gene Expression, Analytical Biochemistry (2007), doi: 10.1016/j.ab.2007.12.028
On the technique in general: Quantitative high-throughput screening tests each substance at several concentrations.

Results filed as inconclusive are left out. The source made the active and inactive calls. Calls follow the shape of the full dose curve.

In the case of `CC(C)C(=O)NC(c1ccc(N(C)C)cc1)c1ccc2cccnc2c1O` (configuration not stated), the Potency is 0.3 µM (active).

Consider `CC(C)C(=O)NC(c1ccco1)c1ccc2cccnc2c1O` (configuration not stated), for which the Potency was 1 µM (active).

For the molecule `O=Nc1ccc(O)c2ncccc12`, the Potency was 4 µM (active).

For the molecule `CC(C)C(=O)NC(c1ccco1)c1cc([N+](=O)[O-])c2cccnc2c1O` (configuration not stated), the Potency is 8 µM (active).

As for `CN1C(=S)SC(c2ccccc2)N(C)C1c1ccccc1` (configuration not stated), the molecule was classed as inactive.

As to `CC(/C=C/C(=O)NO)=C\[C@@H](C)C(=O)c1ccc(N(C)C)cc1`, the Potency is 0.1 µM (active).

Turning to `O=C(CSc1cccc2cccnc12)NCc1ccccc1`, the outcome was inactive.

(Values after PubChem BioAssay AID1036 (National Center for Advancing Translational Sciences (NCATS), 2008).)
